From ChEMBL document CHEMBL3433997, “St. Jude Leishmania screening dataset” (2016) come the findings set out here.

Common to all, as to format: functional
Assay [1] deals with Solute carrier family 2, facilitated glucose transporter member 1 (Homo sapiens) (UniProt P11166). Nature of the assay: ST_JUDE_LEISH: Cytotoxicity at 2uM final concentration against transgenic Leishmania Mexicana promastigotes LmGLUT1 that are glucose transport deficient and complemented with the human glucose transporter GLUT1. Activity is measured by DNA content using SYBR green in vitro.

The target of assay [2] is Hexose transporter 1 (Plasmodium falciparum) (UniProt O97467). Nature of the assay: ST_JUDE_LEISH: Cytotoxicity at 2uM final concentration against transgenic Leishmania Mexicana promastigotes LmPfHT that are glucose transport deficient and complemented with the Plasmodium falciparum hexose transporter. Activity is measured by DNA content using SYBR green in vitro.
Assay [3] has as its target Glucose transporter (Leishmania mexicana) (UniProt O61059). Nature of the assay: ST_JUDE_LEISH: Cytotoxicity at 2uM final concentration against transgenic Leishmania Mexicana promastigotes LmGT2 that are glucose transport deficient and complemented with the L. Mexicana glucose transporter 2. Activity is measured by DNA content using SYBR green in vitro.

Chain of Solute carrier family 2, facilitated glucose transporter member 1 (Homo sapiens) (P11166 whole entry): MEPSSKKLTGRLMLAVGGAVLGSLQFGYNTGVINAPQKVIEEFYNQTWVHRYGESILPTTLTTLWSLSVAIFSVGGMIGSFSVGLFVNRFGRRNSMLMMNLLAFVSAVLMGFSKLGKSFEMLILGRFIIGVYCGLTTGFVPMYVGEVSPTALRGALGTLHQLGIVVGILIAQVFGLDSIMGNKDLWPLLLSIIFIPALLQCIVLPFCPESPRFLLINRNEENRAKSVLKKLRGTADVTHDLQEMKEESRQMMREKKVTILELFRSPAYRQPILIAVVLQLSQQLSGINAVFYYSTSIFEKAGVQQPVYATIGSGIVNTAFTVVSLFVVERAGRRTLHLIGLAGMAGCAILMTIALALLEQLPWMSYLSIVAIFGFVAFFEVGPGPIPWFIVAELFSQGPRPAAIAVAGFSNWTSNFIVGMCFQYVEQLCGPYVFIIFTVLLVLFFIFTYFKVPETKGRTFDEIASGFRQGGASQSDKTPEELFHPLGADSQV

What is called inhibition is the drop in the measured response relative to a control, in per cent. For `CCOc1ccc(Br)cc1/C=C/C(=O)Nc1ccc2c(c1)CN(C)CCC2`, the inhibition in assay [1] came to 4.12%; in assay [2], 5.18%; in assay [3] it was 4.34%.
The corresponding values for `Oc1ccc(Br)cc1C(O)CNCc1ccccc1OCc1ccccc1` (stereo not drawn) are 2.85%, 3.54% and 2.87%.
The corresponding values for `N=C(NCc1ccc(O)cc1)Nc1nc(-c2ccc(OCCCn3ccnc3)cc2)cs1` are 1.63%, 0.11% and -3.09%.
The corresponding values for `CN1CCN(c2ccnc3ccc(NC(=O)c4ccc(Cl)c(Cl)c4)cc23)CC1` are -1.88%, 0.68% and 0.97%.
`CC1CNC(c2cccc(NC(=O)Nc3cccc(C4=NC(C)CN4)c3)c2)=N1` (stereo not drawn): the inhibition was determined as 6.32% in assay [1], 8.33% in assay [2] and 6.15% in assay [3].
The corresponding values for `COc1ccc(-c2cccc(NC(=O)c3cccc(Cl)c3)c2)cc1CN1CCN(C)CC1` are 11.2%, 12% and 7.77%.
The corresponding values for `Cc1cc(N2CCCCC2)nc2ccc(NC(=O)c3cccc([N+](=O)[O-])c3)cc12` are 4.97%, 4.4% and 6.58%.
The corresponding values for `CC1(CCCCN2CCC(Cc3ccccc3)CC2)C(=O)Nc2ccccc21` (stereo not drawn) are 6.25%, 5.65% and 4.71%.
Regarding `O=C(Cn1c(=O)cnc2ccccc21)Nc1cccc(C(=O)Nc2cccc(C(F)(F)F)c2)c1`, the inhibition came out at 1.09% in assay [1], 3.37% in assay [2] and 1.93% in assay [3].
The corresponding values for `c1cc(CNC2Cc3ccccc3C2)cc(-c2cnc(N3CCNCC3)nc2)c1` are 0.76%, 2.77% and 1.2%.
The corresponding values for `CN1CCN(CCCN(Cc2csc(-c3ccc(CNCc4ccccc4)cc3)n2)S(=O)(=O)c2cccc3cccnc23)CC1` are 0.74%, 5.92% and 4.06%.
The corresponding values for `COc1ccc2ncc(F)c([C@H](O)CN3CCC(NCc4ccc5c(c4)OCCO5)CC3)c2c1` are 4.19%, 2.23% and 1.28%.
With `Fc1cccc(COc2ccc(Nc3ncnc4sc(C#CC5CCCCN5)cc34)cc2Cl)c1` (stereo not drawn), the inhibition in assay [1] was 3.03%; in assay [2] it was 1.13%; in assay [3], -0.16%.
The corresponding values for `O=C1c2ccc([N+](=O)[O-])cc2C(=O)N1c1ccc2[nH]ncc2c1` are 2.79%, 1.54% and 0.95%.
The corresponding values for `C[C@@H](C(=O)N1CCOCC1)N1CC[C@H](NS(=O)(=O)c2ccc3ccnc(N)c3c2)C1=O` are -1.02%, -1.24% and -4.28%.
The corresponding values for `COc1ccc(CC2(c3ccc(F)cc3)N=C(N)N(CCCc3cccnc3)C2=O)cc1` (stereo not drawn) are 2.7%, 1.49% and 2.08%.
In the case of `O=C(Nc1ccc(N2CCCN(Cc3cccc(F)c3)CC2)cc1)c1cccs1`, the inhibition in assay [1] was -0.38%; in assay [2], -0.87%; in assay [3], -3.03%.
The corresponding values for `COc1ccc(CNCc2ccc(-c3ccc(-c4nc5cccc(C)c5[nH]4)cc3)cc2)cc1` are 18.1%, 17.2% and 10.3%.
The corresponding values for `Cc1ccc(-c2nc3cc(C(=O)NC4CCC(N5CCCc6ccc(C#N)cc6C5)CC4)ccc3[nH]2)cc1` (stereo not drawn) are -1.44%, -0.52% and 5.12%.
The corresponding values for `O=C(NCCCCN1CCC(c2ccc3c(c2OCc2ccncc2)CCCC3)CC1)c1ccc(NC(=O)c2ccc(Cl)cc2)cc1` are 2.33%, 2.42% and 1.29%.
On to `O=C(/C=C/c1ccc(Cl)c(Cl)c1)NCCCCCCN1CCN(C(=O)Nc2cc(F)cc(F)c2)CC1`, for which the figures for the inhibition in assay [1], in assay [2] and in assay [3] were 5.47%, 5.75% and 7.38%, respectively.
The corresponding values for `CN(CCc1ccccc1)c1ncc(-c2cccc(CNCCC3CCCN3C)c2)cn1` (stereo not drawn) are 111%, 67% and 109%.
The corresponding values for `Cc1[nH]cnc1Cc1ccc2c(c1O)c1ccccc1n2C` are 2.71%, -0.2% and -0.18%.
In the case of `COc1ccc(Cn2c(Nc3cccc(C(F)(F)F)c3)nc3ccc(C(=O)NCCN4CCCC4)cc32)cc1Cl`, the figures for the inhibition in assay [1], in assay [2] and in assay [3] were 8.87%, 6.74% and 14.2%, respectively.
Take `CN(Cc1c(Cl)cnn1C)S(=O)(=O)c1ccc2ccccc2c1`: the figures for the inhibition in assay [1], in assay [2] and in assay [3] were 5.51%, 7.25% and 5.64%, respectively.
As for `COc1cc(NC(=O)c2cccc([N+](=O)[O-])c2)cc(S(=O)(=O)c2ccc(Cl)cc2)c1`, the results for the inhibition in assay [1], in assay [2] and in assay [3] were -0.46%, -1.02% and 0.68%, respectively.
In the case of `COc1ccc(-c2ccc(CNCc3ccc(F)cc3)cc2)cc1S(=O)(=O)NCCN1CCCC1`, the results for the inhibition in assay [1], in assay [2] and in assay [3] were 0.67%, 1.06% and 3.23%, respectively.
Turning to `CC1(C)N=C(N)N=C(N)N1CCc1ccccc1`, the figures for the inhibition in assay [1], in assay [2] and in assay [3] were 11.6%, 7.56% and 8.45%, respectively.
The corresponding values for `Cc1ccccc1/N=C1\NC(=S)N(c2cccc(C(F)(F)F)c2)C12CCC(C(C)(C)C)CC2` (stereo not drawn) are 2.78%, 2.68% and 2.58%.
The corresponding values for `N#Cc1ccc(-c2ccc(C(=O)NC3CCN(CCN4CCC(c5cn(CCO)c6ccccc56)CC4)CC3)cc2)cc1` are 1.3%, 1.27% and 1.44%.
Regarding `COc1ccccc1/C=C/C(=O)N(C)C1CCN(CCCCCNC(=O)/C=C/c2ccc(Cl)c(Cl)c2)CC1`, the figures for the inhibition in assay [1], in assay [2] and in assay [3] were 4.19%, 2.77% and 5.48%, respectively.
On to `N=C(Nc1nc(-c2ccccn2)cc2ccccc12)c1cccc(Cl)c1`, for which the inhibition in assay [1] turned out to be 50.7%; in assay [2] it was 48.7%; in assay [3] it was 18.1%.
The corresponding values for `CCCN1CCN(c2ccccc2NS(=O)(=O)c2ccc(C(=O)Nc3ccc(Cl)cc3)cc2)CC1` are 2.67%, 3.32% and -1.54%.
As for `COc1ccc(N(c2nc(-c3cc(Cl)ccc3Cl)cs2)C2CCNC2)cc1` (stereo not drawn), the inhibition turned out to be 4.89% in assay [1], 4.65% in assay [2] and 1.24% in assay [3].
For `COc1ccc(C2CC(c3cccs3)=NN2C(=O)COc2cccc3c2CCCC3O)cc1OC` (stereo not drawn), the inhibition in assay [1] is -1.84%; in assay [2], -0.04%; in assay [3], 4.14%.
The corresponding values for `Oc1cc(-c2cccc(C(F)(F)F)c2)nc(Nc2ccc(Cl)c(Cl)c2)n1` are 0.75%, 0.89% and 0.9%.
